Assay results reported in PubChem BioAssay AID489028 (Sanford-Burnham Center for Chemical Genomics, 2010).
Among all 10,000 compounds or so, about 5,600 (56%) were called active. Rule as the data show it: active = inhibition above about 40%; inactive = the rest. The set was probably picked from earlier hits. The list is a sample of the results.

Target: Protein Mdm4 (Homo sapiens) + E3 ubiquitin-protein ligase Mdm2 (Homo sapiens) (UniProt O15151+Q00987)
Test: inhibition of human Mdm2/MdmX pairing – luminescence, single concentration, confirmation (AID 489028)
Conditions: Mdm2-MdmX binding, luminescent assay; at 8 µM; stronger effect = higher value

Protein Mdm4 (Homo sapiens) + E3 ubiquitin-protein ligase Mdm2 (Homo sapiens), sequence (O15151 whole entry, looked up): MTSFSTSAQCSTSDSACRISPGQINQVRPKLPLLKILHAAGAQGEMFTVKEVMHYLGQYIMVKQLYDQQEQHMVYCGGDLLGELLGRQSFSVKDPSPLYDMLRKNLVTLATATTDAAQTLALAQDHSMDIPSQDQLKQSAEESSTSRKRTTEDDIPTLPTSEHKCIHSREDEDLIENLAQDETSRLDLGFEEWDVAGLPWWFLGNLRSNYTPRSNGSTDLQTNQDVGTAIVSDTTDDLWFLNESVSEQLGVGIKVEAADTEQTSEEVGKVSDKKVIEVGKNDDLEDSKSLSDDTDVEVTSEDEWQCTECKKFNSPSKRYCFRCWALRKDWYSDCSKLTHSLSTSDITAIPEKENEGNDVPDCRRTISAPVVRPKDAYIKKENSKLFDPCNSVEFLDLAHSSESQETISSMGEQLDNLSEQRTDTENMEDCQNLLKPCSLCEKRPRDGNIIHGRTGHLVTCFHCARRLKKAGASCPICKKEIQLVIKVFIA
Protein Mdm4 (Homo sapiens) + E3 ubiquitin-protein ligase Mdm2 (Homo sapiens), sequence (Q00987 whole entry, looked up): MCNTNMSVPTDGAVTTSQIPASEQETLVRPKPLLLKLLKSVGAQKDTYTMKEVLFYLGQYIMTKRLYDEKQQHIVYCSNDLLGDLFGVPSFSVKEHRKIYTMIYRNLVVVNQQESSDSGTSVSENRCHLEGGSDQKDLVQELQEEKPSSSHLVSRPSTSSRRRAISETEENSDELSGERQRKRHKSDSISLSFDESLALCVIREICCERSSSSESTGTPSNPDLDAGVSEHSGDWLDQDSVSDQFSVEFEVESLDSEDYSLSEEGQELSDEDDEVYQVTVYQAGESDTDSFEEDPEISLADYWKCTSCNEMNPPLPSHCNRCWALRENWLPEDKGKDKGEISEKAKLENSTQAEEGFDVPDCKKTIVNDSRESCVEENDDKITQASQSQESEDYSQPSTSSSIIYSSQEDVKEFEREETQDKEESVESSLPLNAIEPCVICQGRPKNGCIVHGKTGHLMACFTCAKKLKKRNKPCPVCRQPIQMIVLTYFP

Row | Compound | inhibition
1 | Cc1ccc2sc(N(CCN(C)C)C(=O)/C=C/c3cccs3)nc2c1C | 4.55% (inactive)
2 | CCCCCCCCCCOC(=O)Cn1c(COc2ccc(C)cc2)[n+](C)c2ccccc21 | 74.3% (active)
3 | CCOC(=O)c1ccc(NC(=O)c2nc[nH]c2C(=O)N[C@@H](CCCCNC(=O)OC(C)(C)C)C(=O)OC(C)(C)C)cc1 | 19.6% (inactive)
4 | O=C(NCC#CCSc1nnc(-c2cccc3ccccc23)o1)c1cccs1 | 83.7% (active)
5 | Cc1cc(C(=O)NC2CCCc3c2cnn3-c2cccc(C)c2C)c(C)o1 (stereo not given) | 61.6% (active)
6 | CC(C)(C)OC(=O)N1CCC(NC(=O)c2[nH]cnc2C(=O)N[C@@H](Cc2ccccc2)C(=O)OCc2ccccc2)CC1 | -8% (inactive)
7 | COc1cccc(CNC(=O)Cc2csc(Nc3nc(=S)[nH]c4ccccc34)n2)c1 | 15.8% (inactive)
8 | CCCc1nc(NCc2ccc3c(c2)OCO3)c2nnn(Cc3ccccc3Cl)c2n1 | 62% (active)
9 | Cc1cccc(NC(=S)NCc2ccc3[nH]c4c(c3c2)CCCC4)c1 | 10.7% (inactive)
10 | COc1cc(N=Cc2c(O)[nH]c3ccccc23)cc(OC)c1OC | 73.8% (active)
11 | CS(=O)(=O)c1ccc(-c2nnn(CC(=O)Nc3ccc4c(c3)OCCO4)n2)cc1 | -2.65% (inactive)
12 | COc1ccc(-c2cc(C3CCN(c4ncccc4[N+](=O)[O-])CC3)[nH]n2)cc1 | 24.6% (inactive)
13 | CCOC(=O)c1c(NC(=O)c2ccc(S(=O)(=O)N(C)CC3CCCO3)cc2)sc2c1CC(C)(C)NC2(C)C (stereo not given) | 47.1% (active)
14 | C[C@@H]1C[C@@H]2O[C@H]2/C=C\C=C\C(=O)Cc2c(Cl)c(O)cc(O)c2C(=O)O1 | 54.2% (active)
15 | O=C(CCCN1C(=O)/C(=C/c2ccccc2)SC1=S)Nc1ccc(O)cc1 | 93.9% (active)
16 | Cc1cccc(CS(=O)(=O)c2ncc(Cl)c(C(=O)Nc3ccc(F)cc3)n2)c1 | 75.5% (active)
17 | CS(=O)(=O)c1ccc2nc(NC(=O)c3ccc(N4CCCC4=O)cc3)sc2c1 | 7.9% (inactive)
18 | C=C(C)COc1ccc(-c2n[nH]c(C)c2-c2ccccc2OC)c(O)c1 | 18.3% (inactive)
19 | C=CCSc1nsc(NC(=O)Nc2cccc(C(C)=O)c2)n1 | 66.8% (active)
20 | O=C(Cc1csc(Nc2nc(=S)[nH]c3ccccc23)n1)NCCCN1CCN(c2cccc(Cl)c2)CC1 | 5% (inactive)
21 | CCCCCCC(=O)N(O)C1CC(=O)N(c2ccccc2)C1=O (stereo not given) | 27.3% (inactive)
22 | Cc1c(CN2CCC(CO)(CCOc3ccccc3)CC2)[nH]c2ccc(Cl)cc12 | 75.5% (active)

Row | Compound | inhibition
23 | COc1ccc(-c2cc(C(=O)N(C)CC(=O)Nc3ccccc3Cl)c3ccccc3n2)cc1OC | 49.2% (active)
24 | NC(=O)c1sc2nc3c(c(-c4ccccc4)c2c1N)CCC3 | 68.7% (active)
25 | O=[N+]([O-])/C=C/c1ccc2c(ccn2Cc2ccccc2)c1 | 52.9% (active)
26 | O=C(C[C@H]1C/C=C\C[C@@H](NC(=O)OCC2c3ccccc3-c3ccccc32)C(=O)O[C@@H](c2ccccc2)CNC1=O)N[C@H](CO)Cc1ccccc1 | 28.4% (inactive)
27 | CCCCCCc1cc2cc(-c3nnc(-c4ccccc4)o3)c(=O)oc2cc1O | 0.95% (inactive)
28 | COc1c(C)c2c(c(O)c1C/C=C(\C)CCC(=O)O)C(=O)OC2 | 80.7% (active)
29 | O=C(Nc1ccc(Cl)cc1)Nc1nnc(/C=C/c2ccccc2)s1 | 81.4% (active)
30 | C/C(=N\N=C(N)N)c1ccc(Cl)cc1 | 23% (inactive)
31 | Cc1nn(-c2ccccc2)c2sc(C(=O)N(Cc3ccco3)C(C)C(=O)NC(C)(C)C)cc12 (stereo not given) | 12.8% (inactive)
32 | Cc1ccc(NC(=S)NC(NC(=O)Cc2cccc3ccccc23)C(Cl)(Cl)Cl)cc1 (stereo not given) | 11.2% (inactive)
33 | CC(=NCC1CCCO1)c1c(O)[nH]c(=O)[nH]c1=O (stereo not given) | 7.4% (inactive)
34 | CCn1c(O)c(N=NC(=O)c2cccc(S(=O)(=O)N3CCCCC3)c2)c2ccccc21 | 36.7% (inactive)
35 | Cc1cc(C(=O)COc2ccccc2[N+](=O)[O-])c(C)n1-c1cccc(S(=O)(=O)N2CCOCC2)c1 | 58.5% (active)
36 | C/C(=N\NC(=O)c1ccccc1F)c1ccccn1 | 41.9% (active)
37 | O=C(c1[nH]ncc1-c1ccc(Cl)cc1)C1CO1 (stereo not given) | 45.3% (active)
38 | O=C(NNc1ccccc1Cl)C(O)(c1cccc(C(F)(F)F)c1)c1cccc(C(F)(F)F)c1 | 36.2% (inactive)
39 | CC(C)n1cnc2c(NCc3ccccc3)cc(N[C@@H](CO)Cc3ccccc3)cc21 | 32.5% (inactive)
40 | Cc1cc(C)cc(NC(=O)Cn2cnc3c(nnn3Cc3ccc(F)cc3)c2=O)c1 | 27.3% (inactive)
41 | COC(=O)CCNc1ccc2c(c1)OCCO2 | 50.1% (active)
42 | CC[n+]1cc(C)ccc1/C=C/c1ccc(N(C)C)cc1 | 53.6% (active)
43 | Cc1nc(N=C(N)N)nc2c(C)cccc12 | 53.1% (active)
44 | O=C(/C=C/c1ccccc1)Nc1nnc(SCC(=O)c2ccc3ccccc3c2)s1 | 2.95% (inactive)

Row | Compound | inhibition
45 | CCOC(=O)c1ccc(NC(=O)c2c(NCc3ccccc3)[nH]c(=O)[nH]c2=O)cc1 | 12.4% (inactive)
46 | Nc1cccc(-c2cc(-c3ccccc3)nc(-c3cccc(N)c3)n2)c1 | 9.85% (inactive)
47 | CC(NC(=O)Nc1ccccc1)C(c1cccs1)N1CCN(c2ccccc2)CC1 (stereo not given) | 70.3% (active)
48 | CC(C)(C)OC(=O)NNc1c2ccccc2nc2ccccc12 | 21.1% (inactive)
49 | COc1ccc(CC(=O)Nc2ccc(-c3nnc(-c4ccc(C)cc4)o3)cc2)cc1 | 15.7% (inactive)
50 | CCCCC(O)(CCCC)C(=O)NN(C(=O)CCl)c1ccccc1 | 57.1% (active)
51 | COc1ccc(C(=O)NC2CCCc3c2cnn3-c2cccc(C)c2C)c(OC)n1 (stereo not given) | 94.8% (active)
52 | Cc1ccc(C2CC(=O)NC(SCC(=O)OCc3ccccc3)=C2C#N)o1 (stereo not given) | 44.5% (active)
53 | COc1cccc(NC(=O)[C@H](Cc2c[nH]c3ccccc23)NC(=O)[C@@H]2Cc3ccccc3CN2)c1 | 76% (active)
54 | CC(Nc1nc(C(F)(F)F)nc2ccccc12)c1cccs1 (stereo not given) | 50.4% (active)
55 | Cc1ccc2nc(-c3ccc(Br)cc3)cn2c1 | 53.3% (active)
56 | Fc1ccc(CNc2nc3ccccc3n3nnnc23)cc1 | 9.85% (inactive)
57 | Cc1ccc2occ(/C=N/NC(=O)c3ccccc3C)c(=O)c2c1 | 65.8% (active)
58 | COc1cc2c(cc1NC(=O)COC(=O)/C=C/c1ccccc1)oc1ccccc12 | -6.7% (inactive)
59 | Cc1ccc(Cc2cnc(NC(=O)/C(C#N)=C/c3ccc(-c4cccc([N+](=O)[O-])c4)o3)s2)cc1 | 6.4% (inactive)
60 | COc1ccc(/C=C2\SC(=S)N(CCC(=O)Nc3ccccn3)C2=O)cc1OC | 54.1% (active)
61 | COc1ccccc1N1CCN(C(=O)c2cc(=O)c3cc(C)cc(C)c3o2)CC1 | 66.8% (active)
62 | Oc1c(Cl)cc(Cl)c(Cl)c1Cc1c(O)c(Cl)cc(Cl)c1Cl | 90.5% (active)
63 | COC(=O)Cc1[nH]n(-c2nc3ccccc3s2)c(=O)c1C(C)=Nc1ccc(OC)cc1 | 89.3% (active)
64 | N#Cc1ccc(C(=O)Nc2nc(-c3cccs3)c(C(=O)C(F)(F)F)s2)cc1 | 86.9% (active)
65 | CCOc1cc(/C=C/c2nc3ccccc3c(=O)[nH]2)cc(Br)c1OC | 69.5% (active)
66 | COc1cc(/C=N/NC(=O)Nc2ccccc2)ccc1OCCOc1ccccc1C | 72.8% (active)

Row | Compound | inhibition
67 | Cc1cccc(NS(=O)(=O)c2ccc(-c3cnc(C4CC4)o3)cc2)c1 | 47% (active)
68 | O=C(Nc1nnc(-c2ccccc2)o1)c1cc(-c2cccs2)nc2ccccc12 | 29.7% (inactive)
69 | COc1cc(OC)c2c(-c3cccc(-c4cccc(N)c4)c3)cc(=O)oc2c1 | 52.7% (active)
70 | CCCCCCSc1ccc([C@@H]2[C@@H]3C(=O)N(CC)C(=O)[C@@H]3[C@]3(C(=O)OC)CCCCN23)cc1OC | 21.6% (inactive)
71 | Clc1cccc(Cl)c1OCCOCCNCc1ccccc1 | 86% (active)
72 | O=c1oc2ccccc2cc1-c1cn(-c2ccccc2)c(=S)[nH]1 | 96.2% (active)
73 | COC(=O)c1sc(-c2ccc(C(C)(C)C)cc2)cc1NC(=O)/C=C/C(=O)O | 52.6% (active)
74 | CC(C)(C)CC(C)(C)NCC(O)COCCOc1ccc(Br)cc1 (stereo not given) | 51.1% (active)
75 | COc1ccc(-c2n[nH]c(C)c2-c2ccc(OC)c(OC)c2)c(O)c1 | 50.9% (active)
76 | Cn1c(=O)n(C)c2cc(C(=O)Nc3ccc(Br)cc3)ccc21 | 35.1% (inactive)
77 | Cc1ccccc1C(CC(=O)c1cccs1)C(C#N)C#N (stereo not given) | 54.7% (active)
78 | CCOc1cc(C(=O)N2CCc3cc(OC)c(OC)cc3C2)ccc1OC(F)F | 56.4% (active)
79 | COc1ccc(-c2cc(C(=O)N(C)Cc3ccc(OC)c(OC)c3OC)c3ccccc3n2)cc1OC | 46.9% (active)
80 | CN(C)CCCN(C(=O)c1ccc(S(=O)(=O)N2CCCCCC2)cc1)c1nc2ccc(Br)cc2s1 | 21.9% (inactive)
81 | CCCCNC(=O)C(C)N(CCN(C)C)C(=O)CCCCCN1C(=O)NC(c2ccc(Cl)cc2)C(C(=O)OCc2ccccc2)=C1C (stereo not given) | 49.5% (active)
82 | CCOc1cc(NC(=O)c2ccco2)c(OCC)cc1NC(=O)COc1ccccc1 | 25.9% (inactive)
83 | Cc1c(Cl)c([N+](=O)[O-])nn1Cc1ccc(C(=O)N/N=C\c2cc(Cl)ccc2O)o1 | 75% (active)
84 | N#CC1=C(N)Oc2cc(O)ccc2C1C1CCCCC1 (stereo not given) | 45.4% (active)
85 | CCN1C(=O)/C(=C\N2CCN(c3cccc(Cl)c3)CC2)SC1=S | 45.1% (active)
